Assay [1] in a line: NCI Yeast Anticancer Drug Screen. Data for the rad50 strain (AID 155).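 Further: 0% = growth of vehicle-only cultures of the same strain.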 The following applies: S. cerevisiae rad50 strain growth inhibition; at 50.0 µM; hits give high values. The method in brief: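 Genetically altered yeast (DNA repair pathway); compound treatment; growth inhibition vs vehicle ctrl.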
The nature of assay [2]: NCI Yeast Anticancer Drug Screen. Data for the mec2-1 strain (AID 157). The note with it: S. cerevisiae mec2-1 strain, at 50.0 µM, hits give high values. The method in brief:
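Strain: mec2-1 (DNA repair/cell cycle alteration). Compound exposure, then growth measured; inhibition expressed relative to vehicle.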

Assay [3] can be described thus: NCI Yeast Anticancer Drug Screen. Data for the sgs1 mgt1 strain (AID 161).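 Further: 0% = growth of cultures given vehicle only.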 The note with it: S. cerevisiae sgs1 mgt1 strain, at 50.0 µM, hits give high values. The method in brief: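 Mutant yeast exposed to compound; growth scored against vehicle-only wells.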
Assay [4] in a line: NCI Yeast Anticancer Drug Screen. Data for the cln2 rad14 strain (AID 165).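 Further: 0% = growth equal to vehicle treated cultures.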 The note with it: S. cerevisiae cln2 rad14 strain, at 50.0 µM, hits give high values. The method in brief: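 Compounds are applied to the cln2 rad14 yeast strain, and growth is then compared with that of vehicle-treated cultures to give inhibition.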
The nature of assay [5]: NCI Yeast Anticancer Drug Screen. Data for the bub3 strain (AID 167). The following applies: S. cerevisiae bub3 mutant strain, at 50.0 µM, hits give high values. The method in brief: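 Yeast carrying a defined mutation is treated with each compound, and growth is compared with that of vehicle-exposed cells to give inhibition.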
A short description of assay [6]: NCI Yeast Anticancer Drug Screen. Data for the mlh1 rad18 strain (AID 175). The note with it: S. cerevisiae mlh1 rad18 strain growth inhibition; at 50.0 µM; hits give high values. The method in brief:
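Read-out is yeast growth inhibition, calculated against vehicle-only controls. The compound was applied to a strain engineered with DNA damage repair alterations.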

The structures appear in SMILES notation. The panel holds about 79,000 compounds, 15% with a hit somewhere; the sample as a whole holds those more often. A number with no mark means an inactive call. Activity calls are given as the source filed them. No stated cut-off is given here; in the data, active means growth inhibition above about 70%; inactive means the rest. Where a SMILES comes first, the peptide text is derived from it. [ ]: non-standard residue; d: D form. The star is where a group is joined. Ac5c = NC1(C(=O)O)CCCC1; Cbz = O=C(OCc1ccccc1)*

Consider `ClC(=Nc1ccccc1)c1cc(Cl)ccn1`, for which the growth inhibition is 18.1% in assay [1]; -1.8% in assay [2]; 8.3% in assay [3]; -12.4% in assay [4]; 50% in assay [5]; 8.15% in assay [6].
For `Cc1ccc2c(c1)[n+]([O-])c1c3ccccc3[nH]c1[n+]2[O-]`, the growth inhibition is 63.2% in assay [1]; 23% in assay [2]; 22.9% in assay [3]; 25.7% in assay [4]; 15.2% in assay [5]; 26.4% in assay [6].
As to `CCC1(CCC#N)CCC(N)=CC1=O` (stereo not drawn), the growth inhibition is 21.9% in assay [1]; 17.3% in assay [2]; 7.9% in assay [3]; -50% in assay [4]; -6.2% in assay [5]; -0.75% in assay [6].
Regarding `CCCCN(CCO)CCO`, the growth inhibition in assay [1] was -4.95%; in assay [2], -8.45%; in assay [3], 9.3%; in assay [4], 14.8%; in assay [5], 9.4%; in assay [6], 2.75%.
Turning to `CCOC(=O)Nc1cc(Cl)c2ncn(C(=O)OCC)c2n1`, the growth inhibition in assay [1] was 40.3%; in assay [2], 16.2%; in assay [3], 10.9%; in assay [4], 18.9%; in assay [5], 3.05%; in assay [6], 17.9%.
Consider `CCOC(=O)C1C(C)NC(C)C(C(=O)OCC)C1c1ccccc1Cl` (stereo not drawn), for which the growth inhibition in assay [1] was 11.1%; in assay [2], 6.25%; in assay [3], 6.35%; in assay [4] it was 4.25%; in assay [5], 2.9%; in assay [6], 9.8%.
Take `Cn1cc(N=P(c2ccccc2)(c2ccccc2)c2ccccc2)c(=O)n(C)c1=O`: the growth inhibition is -5.8% in assay [1]; 4.15% in assay [2]; -11.1% in assay [3]; 1.35% in assay [4]; -2.15% in assay [5]; 5.55% in assay [6].
As to `CC(C)(C)n1c(=O)n(C(=O)C(Cl)(Cl)Cl)n(C(=O)C(Cl)(Cl)Cl)c1=O`, the growth inhibition in assay [1] is -13.8%; in assay [2] it was -16.6%; in assay [3], -14.6%; in assay [4], 19.1%; in assay [5] it was -10.3%; in assay [6], -4.45%.
As to `COc1cc2ccccc2ccc1=O`, the growth inhibition in assay [1] is 13.4%; in assay [2] it was 7.95%; in assay [3], -6.45%; in assay [4], -3.55%; in assay [5], 13.6%; in assay [6] it was 4.5%.
With `CC(=O)CC(=O)Nc1cccc(O)c1`, the growth inhibition in assay [1] is -15%; in assay [2], -21.8%; in assay [3], -14.9%; in assay [4], 11.8%; in assay [5], -3.85%; in assay [6] it was -2.85%.
Consider `COc1ccc2c(c1)CC1(CC2)CCN(CCCN(C)C)CC1`, for which the growth inhibition in assay [1] was -32.3%; in assay [2], -7.85%; in assay [3] it was -22.2%; in assay [4] it was 10.6%; in assay [5], -9.7%; in assay [6] it was -42.3%.
Take `O=C1NC(=S)N/C1=C\c1ccco1`: the growth inhibition in assay [1] is 21.9%; in assay [2] it was 10.2%; in assay [3] it was 0.5%; in assay [4], 15.2%; in assay [5], 26.5%; in assay [6], 32%.
As to `CCOC(=O)C1=CC(C)(C(=O)OCC)Nc2c(nc(N)[nH]c2=O)N1` (stereo not drawn), the growth inhibition in assay [1] is -42.5%; in assay [2], -12.9%; in assay [3], -8.35%; in assay [4], 4.35%; in assay [5], -35.3%; in assay [6] it was -19.9%.
For `COc1ccc(-c2ccc(Cc3ccc(-c4ccc(OC)cc4)o3)o2)cc1`, the growth inhibition is 4.35% in assay [1]; -0.35% in assay [2]; 6.7% in assay [3]; -72.7% in assay [4]; -6.4% in assay [5]; 1% in assay [6].
With `O=C1CCc2cc3c(cc21)OCO3`, the growth inhibition in assay [1] was 4.8%; in assay [2], -33.8%; in assay [3], -3.95%; in assay [4], -9.35%; in assay [5] it was 6.7%; in assay [6], -6.15%.
For `CCN(CC)CCCC(C)Nc1cc(C)nc(Nc2nc3cc(Cl)c(Cl)cc3[nH]2)n1` (stereo not drawn), the growth inhibition in assay [1] is 96.8% (active); in assay [2], 94.1% (active); in assay [3], 97.4% (active); in assay [4] it was 56.2%; in assay [5] it was 83.9% (active); in assay [6], 95.8% (active).
`O=P(Nc1ccc(Cl)cc1)(Nc1ccc(Cl)cc1)N1CCCCC1`: the growth inhibition was 23% in assay [1]; -45.1% in assay [2]; 5.8% in assay [3]; -21% in assay [4]; 19.9% in assay [5]; 9.2% in assay [6].
Turning to `C[n+]1cc(I)cc2ccccc21`, the growth inhibition in assay [1] was 3.85%; in assay [2], -3.45%; in assay [3], -9.55%; in assay [4], -0.2%; in assay [5], 4.05%; in assay [6], 5.05%.
As for `C[N+](C)(C)/N=C(/c1ccccc1)C1CCCCC1`, the growth inhibition is -20.2% in assay [1]; -2.1% in assay [2]; -4.35% in assay [3]; -43.5% in assay [4]; 0.4% in assay [5]; 7.7% in assay [6].
For the molecule `O=S1(=O)COc2ccccc2-c2ncncc21`, the growth inhibition is 10.2% in assay [1]; -9.85% in assay [2]; -2.35% in assay [3]; 31.2% in assay [4]; -2.6% in assay [5]; -11.8% in assay [6].
As for `CC(=O)NC1=C(Sc2ccc(Cl)cc2)C(=O)c2ccccc2C1=O`, the growth inhibition in assay [1] is 56.2%; in assay [2] it was 15.8%; in assay [3], 18.3%; in assay [4], -56.4%; in assay [5], 19.9%; in assay [6], 33.2%.
With `NC(=O)NC(c1ccc(O)cc1)c1cc2c(cc1O)OCO2` (stereo not drawn), the growth inhibition in assay [1] was -4%; in assay [2] it was 1.9%; in assay [3], -11.8%; in assay [4] it was -36.8%; in assay [5], 5.75%; in assay [6], -0.55%.
Regarding `COC(O)C(=O)c1c2c(cc3c1CCC3)CCC2` (stereo not drawn), the growth inhibition was 29.1% in assay [1]; 45.8% in assay [2]; 39.3% in assay [3]; 12.3% in assay [4]; 21.1% in assay [5]; 21% in assay [6].
As for `CCN(CC)CCCC(C)Nc1ccnc2ccc3nn(C)nc3c12` (stereo not drawn), the growth inhibition in assay [1] was -11.6%; in assay [2], -4.6%; in assay [3] it was -15.2%; in assay [4], 2.25%; in assay [5], -14%; in assay [6], -14.3%.
As for `Oc1ccc(-c2nnc(-c3ccc(O)cc3)nn2)cc1`, the growth inhibition was 10.8% in assay [1]; 17.4% in assay [2]; 21.1% in assay [3]; 17.4% in assay [4]; 23.2% in assay [5]; 10.9% in assay [6].
For the molecule `CN(C)C1=NS(=O)(=O)N=C(N(C)c2ccccc2)O1`, the growth inhibition was 14.5% in assay [1]; 6.65% in assay [2]; 6.45% in assay [3]; 16.8% in assay [4]; 8.15% in assay [5]; 10.5% in assay [6].
On to `CN1CCc2sccc2C(c2ccccc2)O1` (stereo not drawn), for which the growth inhibition in assay [1] was 0.75%; in assay [2], 16.1%; in assay [3], -3.8%; in assay [4], 0.65%; in assay [5], 17.2%; in assay [6], -3.4%.
As for `O=C(O)CNC(=O)C1(NC(=O)CNC(=O)OCc2ccccc2)CCCC1` (Cbz-Gly-[Ac5c]-Gly-OH), the growth inhibition in assay [1] is 4.7%; in assay [2] it was 20.3%; in assay [3] it was 11.2%; in assay [4], -2.3%; in assay [5], -5.05%; in assay [6], 18.3%.
With `CC(=O)C1(C)SC(N(c2ccccc2)c2ccccc2)=NC1=O` (stereo not drawn), the growth inhibition in assay [1] was -1.2%; in assay [2], -4.4%; in assay [3], -4.05%; in assay [4], 2.4%; in assay [5], 9.05%; in assay [6] it was -0.6%.
As to `CCC(C)C1CCCCC1OC(=O)CCl` (stereo not drawn), the growth inhibition was -5.45% in assay [1]; -14.8% in assay [2]; -16.3% in assay [3]; 0.05% in assay [4]; -9.55% in assay [5]; -18.6% in assay [6].
As to `CCOC(=O)CCc1nc2ccccc2[nH]1`, the growth inhibition in assay [1] was 0.6%; in assay [2], -0.6%; in assay [3], -0.3%; in assay [4], 3.7%; in assay [5], 0.5%; in assay [6], -4.25%.
Take `CCC1CN2CCc3cc(OC)c(OC)cc3C2CC1CCCl` (stereo not drawn): the growth inhibition in assay [1] is -8.6%; in assay [2] it was 4.05%; in assay [3] it was -4.5%; in assay [4], -9.7%; in assay [5] it was -29.9%; in assay [6], -24.7%.
In the case of `COc1ccn(C2OCCC(OC(C)=O)C2O)c(=O)n1` (stereo not drawn), the growth inhibition is -19.8% in assay [1]; -24.1% in assay [2]; 6.25% in assay [3]; -22.9% in assay [4]; 0.4% in assay [5]; 11.7% in assay [6].
For `CCOC(=O)C1(C(=O)OCC)CSC1`, the growth inhibition was -16.6% in assay [1]; -5.45% in assay [2]; -17.1% in assay [3]; 3.85% in assay [4]; -17.8% in assay [5]; -22.3% in assay [6].
On to `CC1=CC(=C(c2cc(C)c(O)c(C(=O)O)c2)c2cc(C)c(O)c(C(=O)O)c2)C=C(C(=O)O)C1=O`, for which the growth inhibition is -2.3% in assay [1]; -28.1% in assay [2]; -8.5% in assay [3]; 2.3% in assay [4]; 8.8% in assay [5]; 7.3% in assay [6].
For the molecule `CC(=O)ONc1nc(C)c(CCC2OCCO2)c(SC(=N)N)n1`, the growth inhibition is 28.9% in assay [1]; 27.2% in assay [2]; 30% in assay [3]; 14.9% in assay [4]; -1.7% in assay [5]; 38.2% in assay [6].
Regarding `O=C(O)c1cc2c(c(C(=O)O)c1O)CCCC2`, the growth inhibition in assay [1] was 11.3%; in assay [2], -19.6%; in assay [3], 9.95%; in assay [4] it was -23.2%; in assay [5] it was -6.35%; in assay [6], -4.85%.
As for `CCOc1c(OC)cc(-c2nnc(SCCN(CC)CC)o2)cc1OC`, the growth inhibition in assay [1] was 11.4%; in assay [2] it was 0.35%; in assay [3] it was 7.1%; in assay [4] it was 16.7%; in assay [5], 0.15%; in assay [6], -7.05%.

These data come from PubChem BioAssay (NCI).
